Experiment [1] in a line: optical density shifts of acrAB sulA E. coli – strain DRC41, OD650, 48 h, E. coli filamentation inducer project, primary screen (AID 1152).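 Note: E. coli MC1000 strain DRC41 lacking acrAB efflux pump and sulA.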 Particulars: higher = more signal, called active from +8 up or from −8 down.
Experiment [2] can be described thus: probe aLefty1 binding on compound microarray – biochemical, small-molecule microarray, 635/667 nm fluorescence, primary screen (AID 1153).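 Note: score merges spot fluorescence with signal-to-noise ratio from the scanned slide images.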 The conditions noted are these: higher = more signal.
The nature of experiment [3]: plasmodial surface anion channel blockers, osmotic lysis – cell-based, P. falciparum Indochina, OD700, 1 h, primary screen (AID 1154). Particulars: P. falciparum Indochina infected RBC osmotic lysis, higher = more signal, called active from +8 up or from −8 down.
Experiment [4] is described as follows: plasmodial surface anion channel blockers, osmotic lysis – cell-based, P. falciparum Indochina, OD700, 2 h, primary screen (AID 1155).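 Note: lysis reports solute entry through the parasite surface anion channel PSAC.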 The conditions noted are these: P. falciparum Indochina infected erythrocytes, higher = more signal, called active from +8 up or from −8 down.
A short description of experiment [5]: changes in parasitized red cell lysis, either direction – P. falciparum Indochina, OD700, 3 h, PSAC antagonist project, primary screen (AID 1156). The conditions noted are these: P. falciparum-infected erythrocytes, osmotic lysis, higher = more signal, called active from +8 up or from −8 down.
Experiment [6] in a line: plasmodial surface anion channel blockers, osmotic lysis – cell-based, P. falciparum Indochina, OD700, 18 h, primary screen (AID 1157). The conditions noted are these: P. falciparum Indochina infected erythrocytes, osmotic lysis OD700, 18 h; higher = more signal, called active from +8 up or from −8 down.
Experiment [7] in a line: S6 kinase pathway phospho-S6 level changes – cell-based, A549, cytoblot, luminescence, serum-stimulated, primary screen (AID 1158).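 Note: serum-stimulated A549 lung adenocarcinoma cells; signal is phosphorylated S6 detected by cytoblot immunostaining with HRP secondary.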 Particulars: 5 h, higher = more signal.
In experiment [8] the target is NADPH oxidase 2 (Homo sapiens) (UniProt P04839). As to the kind of experiment: compounds shifting NOX2 Amplex Red fluorescence – cell-based, HEK293-NOX2, PMA-stimulated, NOX inhibitor project, primary screen (AID 1159). Note: test concentration not given here. The conditions noted are these: 45 min, higher = more signal, called active from +8 up or from −8 down.
The target of experiment [9] is NADPH oxidase 4 (Homo sapiens) (UniProt Q9NPH5). In words: compounds shifting NOX4 Amplex Red fluorescence – cell-based, HEK293-NOX4, tetracycline-induced, NOX inhibitor project, primary screen (AID 1160). Particulars: HEK293-NOX4, Amplex Red H2O2 fluorescence, 45 min; higher = more signal, called active from +8 up or from −8 down.
Experiment [10] deals with NADPH oxidase 5 (Homo sapiens) (UniProt Q96PH1). In words: compounds shifting NOX5 Amplex Red fluorescence – cell-based, HEK293-NOX5, NOX inhibitor project, primary screen (AID 1161). Particulars: HEK293-NOX5, ionomycin, 45 min, higher = more signal.
Experiment [11] in a line: compound effects on lung adenocarcinoma cell viability – A549, calcein-AM fluorescence, 48 h, basal, profiling panel (AID 1162). Note: test concentration not given here. The conditions noted are these: higher = more signal.
Experiment [12] is described as follows: compound effects on differentiated 3T3-L1 adipocyte viability – cell-based, 3T3-L1 adipocytes, calcein-AM fluorescence, 48 h, basal, profiling panel (AID 1163). Note: test concentration not given here. Particulars: 3T3-L1 adipocytes viability, higher = more signal.
A short description of experiment [13]: compound effects on hepatocellular carcinoma cell viability – HepG2, calcein-AM fluorescence, 48 h, basal, profiling panel (AID 1164). Note: test concentration not given here. Particulars: higher = more signal.
A short description of experiment [14]: compound effects on multiple myeloma cell viability – MM1S, calcein-AM fluorescence, 48 h, basal, profiling panel (AID 1165).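 Note: viability of MM1S multiple myeloma cells under basal unstimulated conditions; test concentration not given here.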 Particulars: higher = more signal.
Experiment [15] in a line: calcein-AM signal in unstimulated myeloma cells – cell-based, calcein-AM fluorescence, 48 h, PK04 Diversity Set, profiling panel (AID 1166).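 Note: cells grown under basal conditions without added stimulus; test concentration not given here.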 Particulars: RPMI8226 myeloma viability, higher = more signal.
The nature of experiment [16]: JC-1 mitochondrial signal, unstimulated HepG2 cells – cell-based, JC-1 fluorescence, 24 h, 100 nL compound, profiling panel (AID 1167). Note: test concentration not given here. Particulars: HepG2 mitochondrial potential, higher = more signal.
Experiment [17] can be described thus: JC-1 mitochondrial signal, unstimulated adipocytes – cell-based, JC-1 fluorescence, 3T3-L1 adipocytes, 24 h, 100 nL compound, profiling panel (AID 1168). Note: test concentration not given here. Particulars: JC-1 mitochondrial fluorescence, higher = more signal, called active from +8 up or from −8 down.
A short description of experiment [18]: JC-1 mitochondrial signal, unstimulated myeloma cells – cell-based, JC-1 fluorescence, RPMI8226, 24 h, 100 nL compound, profiling panel (AID 1169). Note: test concentration not given here. Particulars: JC-1 mitochondrial potential fluorescence, higher = more signal.
Experiment [19] is described as follows: JC-1 mitochondrial signal, unstimulated MM1S myeloma – cell-based, JC-1 fluorescence, 24 h, 100 nL compound, profiling panel (AID 1170). Note: test concentration not given here. Particulars: MM1S mitochondrial potential, higher = more signal.
Experiment [20] can be described thus: resazurin metabolic signal in A549 cells – cell-based, resazurin fluorescence, 24 h, PK04 Diversity Set, profiling panel (AID 1171). Note: test concentration not given here. Particulars: A549 viability, higher = more signal, called active from +8 up or from −8 down. On the technique in general: The colour change of resazurin is a common sign of viable cells or microbes.

Activity calls are given as the source filed them.

NADPH oxidase 4 (Homo sapiens), sequence (Q9NPH5 whole entry, looked up): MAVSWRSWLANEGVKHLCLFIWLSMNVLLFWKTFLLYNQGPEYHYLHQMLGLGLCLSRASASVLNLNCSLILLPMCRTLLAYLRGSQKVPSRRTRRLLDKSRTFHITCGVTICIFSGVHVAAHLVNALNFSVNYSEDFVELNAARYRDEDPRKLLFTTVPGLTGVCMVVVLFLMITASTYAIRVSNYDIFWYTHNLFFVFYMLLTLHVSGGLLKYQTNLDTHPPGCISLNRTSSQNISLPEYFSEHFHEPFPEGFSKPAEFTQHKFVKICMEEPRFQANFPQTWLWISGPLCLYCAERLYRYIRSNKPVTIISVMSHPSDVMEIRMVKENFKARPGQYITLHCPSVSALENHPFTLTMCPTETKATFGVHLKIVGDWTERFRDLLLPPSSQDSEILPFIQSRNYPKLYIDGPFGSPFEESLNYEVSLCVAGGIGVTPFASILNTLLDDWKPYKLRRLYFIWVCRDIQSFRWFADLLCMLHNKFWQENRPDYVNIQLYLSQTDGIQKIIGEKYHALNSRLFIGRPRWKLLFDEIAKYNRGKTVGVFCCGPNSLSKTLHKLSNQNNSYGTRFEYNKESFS
NADPH oxidase 2 (Homo sapiens), sequence (P04839 whole entry, looked up): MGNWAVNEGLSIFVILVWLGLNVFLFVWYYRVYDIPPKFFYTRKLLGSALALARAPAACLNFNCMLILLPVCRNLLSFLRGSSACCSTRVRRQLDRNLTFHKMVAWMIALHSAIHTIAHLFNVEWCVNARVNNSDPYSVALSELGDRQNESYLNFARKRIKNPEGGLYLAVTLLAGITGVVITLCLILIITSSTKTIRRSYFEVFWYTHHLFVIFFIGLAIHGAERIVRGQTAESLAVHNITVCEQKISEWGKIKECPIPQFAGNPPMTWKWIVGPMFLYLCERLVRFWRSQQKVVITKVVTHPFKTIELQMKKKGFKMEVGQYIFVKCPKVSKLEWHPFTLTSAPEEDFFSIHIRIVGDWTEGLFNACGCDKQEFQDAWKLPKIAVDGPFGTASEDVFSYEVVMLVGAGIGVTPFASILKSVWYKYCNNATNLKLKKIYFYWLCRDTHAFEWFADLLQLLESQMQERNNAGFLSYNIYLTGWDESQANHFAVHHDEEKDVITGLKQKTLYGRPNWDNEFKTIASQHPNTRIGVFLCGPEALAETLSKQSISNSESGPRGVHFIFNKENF
NADPH oxidase 5 (Homo sapiens), sequence (Q96PH1 whole entry, looked up): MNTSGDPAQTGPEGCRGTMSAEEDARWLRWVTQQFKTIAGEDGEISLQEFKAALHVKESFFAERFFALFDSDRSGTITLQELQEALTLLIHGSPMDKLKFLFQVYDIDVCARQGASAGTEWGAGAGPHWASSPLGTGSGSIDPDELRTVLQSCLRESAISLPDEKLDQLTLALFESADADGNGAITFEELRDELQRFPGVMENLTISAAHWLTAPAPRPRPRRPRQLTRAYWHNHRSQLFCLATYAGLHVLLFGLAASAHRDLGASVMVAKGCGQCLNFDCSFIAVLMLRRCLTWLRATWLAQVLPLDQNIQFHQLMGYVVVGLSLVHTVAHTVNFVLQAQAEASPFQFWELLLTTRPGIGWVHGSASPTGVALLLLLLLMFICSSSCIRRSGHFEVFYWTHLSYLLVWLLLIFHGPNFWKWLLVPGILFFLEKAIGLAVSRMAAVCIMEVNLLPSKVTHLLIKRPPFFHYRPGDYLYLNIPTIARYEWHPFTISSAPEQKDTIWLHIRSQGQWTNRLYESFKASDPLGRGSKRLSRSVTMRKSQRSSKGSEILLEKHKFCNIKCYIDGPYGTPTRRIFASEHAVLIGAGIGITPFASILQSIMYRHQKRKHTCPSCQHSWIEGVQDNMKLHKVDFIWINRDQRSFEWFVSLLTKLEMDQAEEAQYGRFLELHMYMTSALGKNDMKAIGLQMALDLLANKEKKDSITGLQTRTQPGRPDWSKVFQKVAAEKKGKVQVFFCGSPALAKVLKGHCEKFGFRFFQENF

Regarding `CCOC(=O)C1=C[C@@H](c2ccccc2)N(S(=O)(=O)c2ccc(C)cc2)[C@H]1c1ccc(F)cc1`, the z-score in [1] was -1.15 (inactive); in experiment [3], 1.66 (inactive); in [4] it was 1.42 (inactive); in experiment [5], -0.101 (inactive); in experiment [6] it was 1 (inactive); in experiment [7], -0.217. Moreover, the z-score is 0.108 (inactive) in experiment [8]; 0.814 (inactive) in [9]; -0.291 in experiment [10]; -1.39 in experiment [11]; -0.498 in [12]; -2.67 in experiment [13]. The z-score was -2.06 in experiment [14]; -1.34 in [15]; 2.45 in [16]; -1.16 (inactive) in experiment [17]; -0.118 in [18]; -0.00719 in experiment [19]. The z-score in [20] was 1.04 (inactive). Moreover, the composite z-score in [2] amounted to 0.275.
For the compound `COc1ccc(C(=O)Nc2ccc(CN3C(=O)[C@]4(O[C@H](CCn5cc(CCO)nn5)[C@@H]([Si](C)(C)c5ccc(OC)cc5)[C@@H]4C)c4ccccc43)cc2)cc1`, the z-score in experiment [1] is 0.173 (inactive); in experiment [3], 9.37 (active); in experiment [4] it was 2.64 (inactive); in experiment [5], 1.68 (inactive); in experiment [6], 1.67 (inactive); in [7], -0.196. For the same compound, the z-score in [8] was 0.844 (inactive); in [9] it was 0.392 (inactive); in experiment [10], 3.29; in experiment [11] it was -3.11; in [12] it was -0.616; in [13], -4.54. For the same compound, the z-score in experiment [14] is -2.68; in [15], -4.37; in experiment [16], 1.17; in [17] it was 1.3 (inactive); in experiment [18], -1.1; in [19], -1.8. Further, in [20], the z-score was -3.05 (inactive). For the same compound, the composite z-score in [2] stood at 0.0253.
Turning to `O=C1NC(=O)C2C1C=CC(C(O)C=Cc1ccc([N+](=O)[O-])cc1)N2Nc1ccccn1` (stereo not given), the z-score was -0.297 (inactive) in experiment [1]; 0.273 (inactive) in [3]; 1.27 (inactive) in experiment [4]; 0.0385 (inactive) in [5]; 1 (inactive) in experiment [6]; -0.831 in [7]. Moreover, the z-score in [8] was 0.258 (inactive); in experiment [9], -2.01 (inactive); in experiment [10] it was -1.52; in experiment [11] it was 0.183; in [12] it was -1.49; in [13] it was 0.324. Besides, the z-score in experiment [14] is -0.141; in experiment [15], -0.411; in [16], -0.249; in [17], -0.304 (inactive); in experiment [18] it was 0.412; in experiment [19], 0.423. Moreover, the z-score in experiment [20] is -0.355 (inactive). The same compound gave a composite z-score in experiment [2] of 0.0457.
For `C=CCN1C(=O)[C@@]2(Cc3ccccc3)N=C(c3ccc(OCCCO)cc3)O[C@H]2c2ccccc21`, the z-score is 0.0648 (inactive) in experiment [1]; 33.3 (active) in experiment [3]; 32 (active) in [4]; 2.61 (inactive) in [5]; 9.79 (active) in experiment [6]; -0.586 in [7]. The z-score is -1.87 (inactive) in experiment [8]; 0.969 (inactive) in experiment [9]; 0.0569 in experiment [10]; -1.38 in [11]; 1.56 in experiment [12]; -1.82 in experiment [13]. In addition, the z-score in [14] is -2.95; in [15], -3.94; in [16], -2.07; in experiment [17] it was 1.58 (inactive); in experiment [18] it was -1.11; in experiment [19] it was -2.14. For the same compound, in [20], the z-score is -1.36 (inactive). The composite z-score in experiment [2] is 0.48.
`C=C(/C(=C/C[C@@H](OC(=O)c1ccncc1)c1ccc(CO)o1)c1cnc2ccccc2c1)C(C)C`: the z-score was 0.767 (inactive) in experiment [1]; 4.66 (inactive) in [3]; 0.231 (inactive) in experiment [4]; 0.633 (inactive) in experiment [5]; -0.0835 (inactive) in experiment [6]; -0.191 in experiment [7]. In addition, the z-score was 0.588 (inactive) in experiment [8]; -0.649 (inactive) in experiment [9]; -1.08 in [10]; 0.755 in [11]; 1.61 in experiment [12]; -0.993 in [13]. The z-score in experiment [14] was -1.24; in [15] it was 0.13; in experiment [16], -0.75; in [17], 0.03 (inactive); in experiment [18], 0.0616; in experiment [19] it was 0.627. Besides, in experiment [20], the z-score is 0.382 (inactive). The same compound showed a composite z-score in [2] of 0.0248.

The record behind these values is PubChem BioAssay.
